# Experimental data taken from the supplement of paper PMC9262897, “Low-cost anti-mycobacterial drug discovery using engineered E. coli” (Nature Communications, 2022).
# Counter-ions that a name gives are not always drawn. ± gives the standard deviation of the averaged measurements.
# System: E. coli TESEC Mtb DapB
# Assay: growth (OD600 after 10 h); higher = more growth (less inhibition)
# Settings: arabinose induction (level): High; compound 0.1 mM; raw OD600 reference: median of DMSO wells […], cell-free background 0.041
# Experimental: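 TESEC E. coli strains in which the native enzyme is deleted and replaced by arabinose-inducible Mtb Asd, DapB, CysH or TrpD, each grown in its selective medium. Strains were screened against the Prestwick library at 0.1 mM and 1% DMSO in 384-well format at low and high arabinose induction. Growth is read as OD600 after 10 h in triplicate.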
row,SMILES,growth
1,CC[C@H](C)[C@H]1O[C@]2(CC[C@@H]1C)C[C@@H]1C[C@@H](CC=C(C)C(O[C@H]3C[C@H](OC)[C@@H](O[C@H]4C[C@H](OC)[C@@H](O)[C@H](C)O4)[C@H](C)O3)[C@@H](C)C=CC=C3CO[C@@H]4[C@H](O)C(C)=C[C@@H](C(=O)O1)[C@]34O)O2 (stereo not given in full) [Ivermectin],0.281 ± 0.035
2,Cc1ccc(C(=O)c2ccc(CC(=O)O)n2C)cc1 [Tolmetin sodium salt dihydrate],0.197 ± 0.024
3,COc1ccc(C2CNC(=O)C2)cc1OC1CCCC1 (stereo not given) [Rolipram],0.211 ± 0.0056
4,O=C(NCCNCC(O)COc1ccc(O)cc1)N1CCOCC1 (stereo not given) [Xamoterol hemifumarate],0.21 ± 0.0088
5,NC(=O)N1c2ccccc2CC(=O)c2ccccc21 [Oxcarbazepine],0.189 ± 0.0098
6,C[C@@](Cc1ccc(O)c(O)c1)(NN)C(=O)O [Carbidopa],0.159 ± 0.016
7,C=CC1=C(C(=O)O)N2C(=O)[C@@H](NC(=O)/C(=N\O)c3csc(N)n3)[C@H]2SC1 [Cefdinir],0.0548 ± 0.003
8,CCN(CC)C(C)CN1c2ccccc2Sc2ccccc21 (stereo not given) [Ethopropazine hydrochloride],0.2149 ± 0.0019
9,CN1CCC(=C2c3ccccc3CC(=O)c3sccc32)CC1 [Ketotifen fumarate],0.239 ± 0.043
10,CN(C)[C@@H]1C(=O)C(C(=O)NCNCCCC[C@H](N)C(=O)O)=C(O)[C@@]2(O)C(=O)C3=C(O)c4c(O)cccc4[C@@](C)(O)[C@H]3C[C@@H]12 [Lymecycline],0.0866 ± 0.01
11,N[C@H]1CONC1=O [(S)-(-)-Cycloserine],0.211 ± 0.015
12,CCCCC(CC)CNC(=N)NC(=N)NCCCCCCNC(=N)NC(=N)NCC(CC)CCCC (stereo not given) [Alexidine dihydrochloride],0.0749 ± 0.029
13,CN1CCN(CCCN2c3ccccc3Sc3ccc(C(F)(F)F)cc32)CC1 [Trifluoperazine dihydrochloride],0.04873 ± 0.00025
14,CCCN(CCC)S(=O)(=O)c1ccc(C(=O)O)cc1 [Probenecid],0.232 ± 0.0066
15,Nc1nc(F)nc2c1ncn2[C@@H]1O[C@H](CO)[C@@H](O)[C@@H]1O [Fludarabine],0.168 ± 0.014
16,OC(CCN1CCCCC1)(c1ccccc1)c1ccccc1 [Pridinol methanesulfonate salt],0.194 ± 0.02
17,CC(C)Cn1cnc2c(N)nc3ccccc3c21 [Imiquimod],0.21 ± 0.011
18,COc1ccc(C(Cl)=C(c2ccc(OC)cc2)c2ccc(OC)cc2)cc1 [Chlorotrianisene],0.232 ± 0.016
19,CCCC1C(=O)N2C(N(C)C)=Nc3ccc(C)cc3N2C1=O (stereo not given) [Azapropazone],0.185 ± 0.015
20,COCC1=C(C(=O)OC(C)OC(=O)OC(C)C)N2C(=O)[C@@H](NC(=O)/C(=N\OC)c3csc(N)n3)[C@H]2SC1 (stereo not given in full) [Cefpodoxime proxetil],0.202 ± 0.05

# Same assay, conditions: arabinose induction (level): Low; compound 0.1 mM; raw OD600 reference: median of DMSO wells 0.227, cell-free background 0.041
row,SMILES,growth
1,CC[C@H](C)[C@H]1O[C@]2(CC[C@@H]1C)C[C@@H]1C[C@@H](CC=C(C)C(O[C@H]3C[C@H](OC)[C@@H](O[C@H]4C[C@H](OC)[C@@H](O)[C@H](C)O4)[C@H](C)O3)[C@@H](C)C=CC=C3CO[C@@H]4[C@H](O)C(C)=C[C@@H](C(=O)O1)[C@]34O)O2 (stereo not given in full) [Ivermectin],0.28 ± 0.041
2,Cc1ccc(C(=O)c2ccc(CC(=O)O)n2C)cc1 [Tolmetin sodium salt dihydrate],0.223 ± 0.028
3,COc1ccc(C2CNC(=O)C2)cc1OC1CCCC1 (stereo not given) [Rolipram],0.217 ± 0.0081
4,O=C(NCCNCC(O)COc1ccc(O)cc1)N1CCOCC1 (stereo not given) [Xamoterol hemifumarate],0.232 ± 0.024
5,NC(=O)N1c2ccccc2CC(=O)c2ccccc21 [Oxcarbazepine],0.201 ± 0.019
6,C[C@@](Cc1ccc(O)c(O)c1)(NN)C(=O)O [Carbidopa],0.173 ± 0.018
7,C=CC1=C(C(=O)O)N2C(=O)[C@@H](NC(=O)/C(=N\O)c3csc(N)n3)[C@H]2SC1 [Cefdinir],0.0595 ± 0.015
8,CCN(CC)C(C)CN1c2ccccc2Sc2ccccc21 (stereo not given) [Ethopropazine hydrochloride],0.236 ± 0.015
9,CN1CCC(=C2c3ccccc3CC(=O)c3sccc32)CC1 [Ketotifen fumarate],0.217 ± 0.02
10,CN(C)[C@@H]1C(=O)C(C(=O)NCNCCCC[C@H](N)C(=O)O)=C(O)[C@@]2(O)C(=O)C3=C(O)c4c(O)cccc4[C@@](C)(O)[C@H]3C[C@@H]12 [Lymecycline],0.152 ± 0.0064
11,N[C@H]1CONC1=O [(S)-(-)-Cycloserine],0.276 ± 0.051
12,CCCCC(CC)CNC(=N)NC(=N)NCCCCCCNC(=N)NC(=N)NCC(CC)CCCC (stereo not given) [Alexidine dihydrochloride],0.071 ± 0.014
13,CN1CCN(CCCN2c3ccccc3Sc3ccc(C(F)(F)F)cc32)CC1 [Trifluoperazine dihydrochloride],0.171 ± 0.11
14,CCCN(CCC)S(=O)(=O)c1ccc(C(=O)O)cc1 [Probenecid],0.223 ± 0.02
15,Nc1nc(F)nc2c1ncn2[C@@H]1O[C@H](CO)[C@@H](O)[C@@H]1O [Fludarabine],0.194 ± 0.028
16,OC(CCN1CCCCC1)(c1ccccc1)c1ccccc1 [Pridinol methanesulfonate salt],0.262 ± 0.035
17,CC(C)Cn1cnc2c(N)nc3ccccc3c21 [Imiquimod],0.261 ± 0.045
18,COc1ccc(C(Cl)=C(c2ccc(OC)cc2)c2ccc(OC)cc2)cc1 [Chlorotrianisene],0.267 ± 0.0015
19,CCCC1C(=O)N2C(N(C)C)=Nc3ccc(C)cc3N2C1=O (stereo not given) [Azapropazone],0.206 ± 0.025
20,COCC1=C(C(=O)OC(C)OC(=O)OC(C)C)N2C(=O)[C@@H](NC(=O)/C(=N\OC)c3csc(N)n3)[C@H]2SC1 (stereo not given in full) [Cefpodoxime proxetil],0.285 ± 0.049
